40 molecules from PubChem BioAssay can be followed below.

The structures appear in SMILES notation. The source made the active and inactive calls. Unless noted, no stated cut-off is given here; in the data, active means response above about 15%; inactive means the rest.

For orientation: inhibition means the drop in the measured response relative to a control, in per cent.

AP-2 complex subunit beta (Homo sapiens), sequence (P63010 whole entry, looked up, the tested form may be a part, one chain of several): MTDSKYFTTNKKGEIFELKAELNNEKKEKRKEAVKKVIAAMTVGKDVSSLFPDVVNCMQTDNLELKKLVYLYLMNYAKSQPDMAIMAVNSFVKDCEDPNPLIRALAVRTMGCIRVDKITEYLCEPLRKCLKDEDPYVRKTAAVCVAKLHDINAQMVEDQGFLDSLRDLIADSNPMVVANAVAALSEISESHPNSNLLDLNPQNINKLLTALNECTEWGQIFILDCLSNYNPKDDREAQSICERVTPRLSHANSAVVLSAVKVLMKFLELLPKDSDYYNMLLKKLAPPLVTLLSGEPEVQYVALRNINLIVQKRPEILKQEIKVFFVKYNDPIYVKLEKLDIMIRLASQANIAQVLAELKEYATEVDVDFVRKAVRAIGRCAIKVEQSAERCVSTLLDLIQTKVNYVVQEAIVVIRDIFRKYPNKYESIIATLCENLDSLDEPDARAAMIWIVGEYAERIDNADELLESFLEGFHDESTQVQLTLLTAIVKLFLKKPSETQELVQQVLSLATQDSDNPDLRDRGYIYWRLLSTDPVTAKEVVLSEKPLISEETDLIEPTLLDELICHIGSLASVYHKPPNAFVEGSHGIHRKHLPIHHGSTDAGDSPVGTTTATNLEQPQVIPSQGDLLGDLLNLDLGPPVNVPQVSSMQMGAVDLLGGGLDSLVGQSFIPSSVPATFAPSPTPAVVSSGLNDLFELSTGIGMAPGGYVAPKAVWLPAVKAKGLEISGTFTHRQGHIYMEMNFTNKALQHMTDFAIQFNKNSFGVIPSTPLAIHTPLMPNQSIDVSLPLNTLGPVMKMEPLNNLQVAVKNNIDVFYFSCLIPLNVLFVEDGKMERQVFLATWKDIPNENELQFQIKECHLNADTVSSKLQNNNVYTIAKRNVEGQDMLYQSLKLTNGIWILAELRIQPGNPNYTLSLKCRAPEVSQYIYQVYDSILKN

The first assay has as its target AP-2 complex subunit beta (Homo sapiens) (UniProt P63010). As to the kind of experiment: inhibitors of arrestin peptide binding to AP2, pilot screen, biochemical, validation set, GST-AP2 beads, flow cytometry (AID 504541;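 active means inhibition above 54%, about 3 SD of non-fluorescent compounds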;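 further: AP2 carries R879A mutation and is captured from E. coli lysate; bead-bound FITC arrestin peptide fluorescence measuring arrestin peptide binding to AP2; 0% = DMSO wells and 100% = excess unlabeled arrestin peptide control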). Conditions: FITC arrestin peptide, at 10 µM, active compounds read high, AP2 beta2 appendage fragment, R879A mutant. (In flow cytometry, cells or beads pass a laser one at a time.)
`CCN(CC)C(=O)N1CCN(C)CC1`: the inhibition is 7.6% (inactive).
On to `CC1(C)[C@@H](O)CC[C@]2(C)[C@H]3C(=O)C=C4[C@@H]5C[C@@](C)(C(=O)O)CC[C@]5(C)CC[C@@]4(C)[C@]3(C)CC[C@@H]12`, for which the inhibition was -5.72% (inactive).
On to `O=C(Nc1ccc(Cl)cn1)Nc1ccccc1Cl`, for which the inhibition was -8.05% (inactive).
The same measure, in the same setting: as for `COc1c(C=O)c(CCN(C)C(=O)c2ccc(F)cc2)cc2c1OCO2`, the figure is 10.3% (inactive); as for `COc1ccc(C2C3=C(CC(C)(C)CC3=O)N(C)C3=C2C(=O)CC(C)(C)C3)cc1`, 2.92% (inactive); as for `CC(C)(Sc1cc(C(C)(C)C)c(O)c(C(C)(C)C)c1)Sc1cc(C(C)(C)C)c(O)c(C(C)(C)C)c1`, 10.6% (inactive).
Same read-out and setting: then `CC(=O)NC(NC(=S)N1CCCCCC1)C(Cl)(Cl)Cl` (stereo not given), with -7.04% (inactive); and `Cc1ccc2c(CC(=O)O)coc2c1`, with 0.71% (inactive); and `COc1cccc(N2C(=O)CC(c3c[nH]c4ccccc34)C2=O)c1` (stereo not given), with 10% (inactive).
Still for that read-out and setting: as for `CC1(CC(=O)Nc2ccccc2)NC(=S)N(c2ccccc2)N1` (stereo not given), the figure is -4.29% (inactive).
As for `O=c1nc2n(c3c1oc1ccccc13)Cc1ccccc1-2`, the inhibition is -6.48% (inactive).
On the same count and under the same terms, then `COC(=O)c1ccc(NC(=O)C23CCC(C)(C(=O)O2)C3(C)C)cc1` (stereo not given), with 1.74% (inactive); and `c1cnc(N2CCN(Cc3ccc4c(c3)OCO4)CC2)nc1`, with 2.85% (inactive).
Still for that read-out and setting: then `CCOC(=O)C1=C(N)Oc2c(c(=O)[nH]c3ccccc23)C1c1ccccc1` (stereo not given), with 1.81% (inactive); and `CCOc1ccc2[nH]c3c(=O)n(CCc4ccc(OC)cc4)cnc3c2c1`, with -8.18% (inactive).
Still for that read-out and setting: as for `CC(=O)OC(C)C[N+](C)(C)C` (stereo not given), the figure is -17.2% (inactive); as for `CNc1c2c(nn1C)CCCC2`, -17.3% (inactive).
With `O=C(CN1C(=O)/C(=C/c2cccc(Br)c2)SC1=S)Nc1cccnc1`, the inhibition was -4.86% (inactive).
Still for that read-out and setting: as for `N/C(Cc1ccc(Cl)cc1Cl)=N\OC(=O)c1ccc(Br)o1`, the figure is -11% (inactive); as for `O=C(c1ccco1)N1CCCN(Cc2nc(-c3ccc4c(c3)OCO4)no2)CC1`, 7.41% (inactive); as for `Cc1ccc2c(c1)C(O)(C1COC(C)(C)CC1=O)C(=O)N2C` (stereo not given), -0.06% (inactive).
For the molecule `CC(C)(C)C(=O)N1CCCC1C(=O)O` (stereo not given), the inhibition is -2.34% (inactive).
On the same count and under the same terms, then `COc1ccc(C2NC(=O)c3ccccc3O2)c(OC)c1OC` (stereo not given), with -2.37% (inactive); and `CC(C(=O)O)c1cccc(C(=O)c2ccccc2)c1` (stereo not given), with -7.83% (inactive).
Same read-out and setting: as for `C[N+]1(C2CCC3CCCC2C3O)CCCCC1` (stereo not given), the figure is -10.4% (inactive).
Still for that read-out and setting: then `CCc1cc(=O)oc2cc3occ(-c4ccc(OC)c(F)c4)c3cc12`, with 6.17% (inactive); and `COC(=O)[C@H]1[C@H]2C[C@@H]3c4[nH]c5cc(OC)ccc5c4CCN3C[C@H]2C[C@@H](OC(=O)c2ccc(N)cc2)[C@@H]1OC`, with -1.6% (inactive).
Regarding `O=C(CN1CCN(Cc2ccccc2)CC1)N1CCCc2c1c(=O)oc1ccc(O)cc21`, the inhibition is 9.01% (inactive).
On the same count and under the same terms, as for `CCOc1ccc2ccccc2c1C(=O)N[C@@H]1C(=O)N2[C@@H]1SC(C)(C)[C@@H]2C(=O)O`, the figure is 17.1% (inactive).
The same measure, in the same setting: then `COc1ccccc1N1CCN(CC(O)COc2cccc3ccccc23)CC1` (stereo not given), with -5.11% (inactive); and `C[C@]12CC[C@@H]3c4ccc(O)cc4[C@@H](O)C[C@H]3[C@@H]1CC[C@@H]2O`, with -3.62% (inactive).
On the same count and under the same terms, as for `O[C@H]1COC2C1OC[C@@H]2O` (stereo not given in full), the figure is 3.72% (inactive).
With `O=C(NCCO)c1ccc(Cl)c(Cl)c1`, the inhibition is -1.25% (inactive).
Still for that read-out and setting: as for `O=C(Nc1ccc(C(=O)NC2CCCCC2)cc1)c1cccnc1`, the figure is -15.9% (inactive); as for `CC(=O)Oc1ccc(C(c2ccc(OC(C)=O)cc2)c2ccccn2)cc1`, -3.7% (inactive); as for `CC(CCc1ccccc1)NC(=O)/C=C/c1ccccc1` (stereo not given), -0.16% (inactive).
For the molecule `Cc1ccc2nc(NC3=NC(CC(=O)O)C(=O)N3)nc(C)c2c1` (stereo not given), the inhibition was 8.29% (inactive).
Still for that read-out and setting: as for `O=C(NC(Nc1ccccn1)C(Cl)(Cl)Cl)c1ccccc1` (stereo not given), the figure is -6.1% (inactive); as for `NC(N)=N/N=C/c1cccc(Cl)c1Cl`, 14.4% (inactive).
On the same count and under the same terms, then `COc1ccccc1C(=O)Oc1ccc2c(c1)O/C(=C\c1ccncc1)C2=O`, with 3.83% (inactive).

Tested on in the next assay: not listed separately
As to the kind of experiment: yeast V-ATPase proton transport modulators, S. cerevisiae, pHLuorin, HTS validation (AID 504600).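 Further: plate controls were DMSO for no effect and reference compound for full effect.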 Conditions: S. cerevisiae pHLuorin cytosolic pH, at 10 µM, active compounds read high.
For the molecule `CCN(CC)C(=O)N1CCN(C)CC1`, the response is 0.18% (inactive).
In the case of `CC1(C)[C@@H](O)CC[C@]2(C)[C@H]3C(=O)C=C4[C@@H]5C[C@@](C)(C(=O)O)CC[C@]5(C)CC[C@@]4(C)[C@]3(C)CC[C@@H]12`, the response was 0.36% (inactive).
Turning to `O=C(Nc1ccc(Cl)cn1)Nc1ccccc1Cl`, the response was 23.4% (active).
The same measure, in the same setting: as for `COc1c(C=O)c(CCN(C)C(=O)c2ccc(F)cc2)cc2c1OCO2`, the figure is 2.09% (inactive); as for `COc1ccc(C2C3=C(CC(C)(C)CC3=O)N(C)C3=C2C(=O)CC(C)(C)C3)cc1`, -12.8% (inactive).
As to `CC(C)(Sc1cc(C(C)(C)C)c(O)c(C(C)(C)C)c1)Sc1cc(C(C)(C)C)c(O)c(C(C)(C)C)c1`, the response is -3.38% (inactive).
In the case of `CC(=O)NC(NC(=S)N1CCCCCC1)C(Cl)(Cl)Cl` (stereo not given), the response was 0.33% (inactive).
On the same count and under the same terms, as for `Cc1ccc2c(CC(=O)O)coc2c1`, the figure is -0.96% (inactive).
Still for that read-out and setting: as for `COc1cccc(N2C(=O)CC(c3c[nH]c4ccccc34)C2=O)c1` (stereo not given), the figure is -0.64% (inactive); as for `CC1(CC(=O)Nc2ccccc2)NC(=S)N(c2ccccc2)N1` (stereo not given), -0.03% (inactive); as for `O=c1nc2n(c3c1oc1ccccc13)Cc1ccccc1-2`, -0.9% (inactive).
Same read-out and setting: then `COC(=O)c1ccc(NC(=O)C23CCC(C)(C(=O)O2)C3(C)C)cc1` (stereo not given), with -1.33% (inactive).
With `c1cnc(N2CCN(Cc3ccc4c(c3)OCO4)CC2)nc1`, the response is 0.81% (inactive).
Same read-out and setting: as for `CCOC(=O)C1=C(N)Oc2c(c(=O)[nH]c3ccccc23)C1c1ccccc1` (stereo not given), the figure is 1.75% (inactive); as for `CCOc1ccc2[nH]c3c(=O)n(CCc4ccc(OC)cc4)cnc3c2c1`, 65.9% (active); as for `CC(=O)OC(C)C[N+](C)(C)C` (stereo not given), 0.37% (inactive).
As for `CNc1c2c(nn1C)CCCC2`, the response is -7.05% (inactive).
As to `O=C(CN1C(=O)/C(=C/c2cccc(Br)c2)SC1=S)Nc1cccnc1`, the response was 4.59% (inactive).
Consider `N/C(Cc1ccc(Cl)cc1Cl)=N\OC(=O)c1ccc(Br)o1`, for which the response was 3.34% (inactive).
Turning to `O=C(c1ccco1)N1CCCN(Cc2nc(-c3ccc4c(c3)OCO4)no2)CC1`, the response was -0.63% (inactive).
The same measure, in the same setting: as for `Cc1ccc2c(c1)C(O)(C1COC(C)(C)CC1=O)C(=O)N2C` (stereo not given), the figure is -9.91% (inactive).
On the same count and under the same terms, as for `CC(C)(C)C(=O)N1CCCC1C(=O)O` (stereo not given), the figure is -11% (inactive).
The same measure, in the same setting: as for `COc1ccc(C2NC(=O)c3ccccc3O2)c(OC)c1OC` (stereo not given), the figure is 1.87% (inactive); as for `CC(C(=O)O)c1cccc(C(=O)c2ccccc2)c1` (stereo not given), -2.55% (inactive).
Take `C[N+]1(C2CCC3CCCC2C3O)CCCCC1` (stereo not given): the response is 3.03% (inactive).
On the same count and under the same terms, as for `CCc1cc(=O)oc2cc3occ(-c4ccc(OC)c(F)c4)c3cc12`, the figure is 0.45% (inactive); as for `COC(=O)[C@H]1[C@H]2C[C@@H]3c4[nH]c5cc(OC)ccc5c4CCN3C[C@H]2C[C@@H](OC(=O)c2ccc(N)cc2)[C@@H]1OC`, -2.37% (inactive); as for `O=C(CN1CCN(Cc2ccccc2)CC1)N1CCCc2c1c(=O)oc1ccc(O)cc21`, -1.88% (inactive).
On the same count and under the same terms, as for `CCOc1ccc2ccccc2c1C(=O)N[C@@H]1C(=O)N2[C@@H]1SC(C)(C)[C@@H]2C(=O)O`, the figure is 0.05% (inactive); as for `COc1ccccc1N1CCN(CC(O)COc2cccc3ccccc23)CC1` (stereo not given), 5.97% (inactive); as for `C[C@]12CC[C@@H]3c4ccc(O)cc4[C@@H](O)C[C@H]3[C@@H]1CC[C@@H]2O`, -0.11% (inactive).
In the case of `O[C@H]1COC2C1OC[C@@H]2O` (stereo not given in full), the response is 1.96% (inactive).
The same measure, in the same setting: as for `O=C(NCCO)c1ccc(Cl)c(Cl)c1`, the figure is 0.22% (inactive); as for `O=C(Nc1ccc(C(=O)NC2CCCCC2)cc1)c1cccnc1`, 1.36% (inactive); as for `CC(=O)Oc1ccc(C(c2ccc(OC(C)=O)cc2)c2ccccn2)cc1`, -1.07% (inactive).
The same measure, in the same setting: then `CC(CCc1ccccc1)NC(=O)/C=C/c1ccccc1` (stereo not given), with 1.44% (inactive).
Still for that read-out and setting: then `Cc1ccc2nc(NC3=NC(CC(=O)O)C(=O)N3)nc(C)c2c1` (stereo not given), with 2.1% (inactive).
As for `O=C(NC(Nc1ccccn1)C(Cl)(Cl)Cl)c1ccccc1` (stereo not given), the response was -1.51% (inactive).
Same read-out and setting: as for `NC(N)=N/N=C/c1cccc(Cl)c1Cl`, the figure is -0.64% (inactive); as for `COc1ccccc1C(=O)Oc1ccc2c(c1)O/C(=C\c1ccncc1)C2=O`, 0.47% (inactive).
